Structures can show the parent of a compound that is named as a salt.

The experiment deals with primary human hepatic stellate cells (donor 1). In words: PSMB2 reference mRNA level vs DMSO (fold); higher = more PSMB2 expression. As to conditions: 48 h. As to the method:
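Secondary qRT-PCR screen in primary human HSCs (donor 1), 384-well plates, with compounds dispensed in quadruplicate and incubated for 48 h. Cells-to-CT lysates were used for multiplexed TaqMan qPCR of ACTA2 or COL1A1 with PSMB2 as reference. Fold changes versus DMSO come from a linear model (Ct_gene ~ Ct_PSMB2 + plate + chemical). A hit is defined as COL1A1 and ACTA2 FC <0.5 (FDR <0.05) with PSMB2 between 0.2 and 2.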
With `Cc1ccc(-c2ccc3c(ccc4sc5c(c43)NC[C@@H](C)NC5=O)n2)cn1` (33.3333 µM), the “PSMB2 reference mRNA level” value was 3.41.
For `Cc1[nH]c(/C=C2\C(=O)Nc3ccc(S(=O)(=O)N(C)c4cccc(Cl)c4)cc32)c(C)c1C(=O)N1CCN(C)CC1` (33.3333 µM), the “PSMB2 reference mRNA level” value amounted to 0.98.
Turning to `CNc1nccc(-c2cccnc2Oc2cc(C(=O)Nc3cccc(C(F)(F)F)c3)ccc2C)n1` (33.3333 µM), the “PSMB2 reference mRNA level” value was determined as 0.887.
With `COc1cc2ncn(-c3cc(OCc4ccccc4C(F)(F)F)c(C(N)=O)s3)c2cc1OC` (33.3333 µM), the “PSMB2 reference mRNA level” value turned out to be 1.6.
As for `OCCN1CCN(CCCN2c3ccccc3Sc3ccc(C(F)(F)F)cc32)CC1` (33.3333 µM), the figure is 0.145; as for `[O-][S+](c1ccccc1)c1ccc2nnnn2n1` (stereo not given) (33.3333 µM), 0.000399; as for `O=C(Nc1cc(C(F)(F)F)cc(C(F)(F)F)c1)c1cc(Cl)ccc1O` (33.3333 µM), 1.2.
Regarding `Cc1ccc2c(c1)c1c3n2CCNC3CCC1` (stereo not given) [Pirlindole mesylate] (20.6667 µM), the “PSMB2 reference mRNA level” value came out at 0.807.
On to `Cc1ccc(NC(=O)C(C)C)cc1C1CCN(Cc2ccc(Oc3ccc(F)c(F)c3)cc2)CC1` (33.3333 µM), for which the “PSMB2 reference mRNA level” value worked out at 2.26.
As to `CN(C)CCC(c1ccc(Br)cc1)c1ccccn1` (stereo not given) [Brompheniramine maleate] (33.3333 µM), the “PSMB2 reference mRNA level” value amounted to 1.3.
In the case of `CCOC(=O)C1=C(COCCN)NC(C)=C(C(=O)OC)C1c1ccccc1Cl` (stereo not given) (33.3333 µM), the “PSMB2 reference mRNA level” value is 1.28.
With `CCc1cc2c(cc1CC)CC(NC[C@H](O)c1ccc(O)c3[nH]c(=O)ccc13)C2` [Indacaterol Maleate] (33.3333 µM), the “PSMB2 reference mRNA level” value is 0.728.
Turning to `Cc1ccc(NC(=O)c2ccc(CN3CCN(C)CC3)cc2)cc1Nc1nc(-c2cccnc2)cs1` [Masitinib (AB1010, Masivet)] (6.66667 µM), the “PSMB2 reference mRNA level” value turned out to be 0.679.
For the compound `CNCc1ccc(-c2[nH]c3cc(F)cc4c3c2CCNC4=O)cc1` (33.3333 µM), the “PSMB2 reference mRNA level” value amounted to 0.974.
As for `c1ccc2c(NCCCCCCCNc3c4c(nc5ccccc35)CCCC4)c3c(nc2c1)CCCC3` [bis(7)-Tacrine] (3.33333 µM), the figure is 0.971; as for `CCCCCCCCCCCCC/C=C/[C@@H](O)[C@H](CO)N(C)C` [N,N-Dimethylsphingosine] (3.33333 µM), 0.511; as for `CC[C@@H]1C(=O)N(C)c2cnc(Nc3ccc(C(=O)NC4CCN(C)CC4)cc3OC)nc2N1C1CCCC1` (33.3333 µM), 0.0022.
As to `O=C(O[C@H]1CN2CCC1CC2)N1CCc2ccccc2[C@@H]1c1ccccc1` [Solifenacin succinate] (33.3333 µM), the “PSMB2 reference mRNA level” value worked out at 0.935.
The result for `COC(=O)N[C@H](C(=O)N1CCC[C@H]1c1ncc(-c2ccc(-c3ccc(-c4cnc([C@@H]5CCCN5C(=O)[C@@H](NC(=O)OC)C(C)C)[nH]4)cc3)cc2)[nH]1)C(C)C` (33.3333 µM) reads 3.28; that for `CCN(CC)CC#CCOC(=O)C(O)(c1ccccc1)C1CCCCC1` (stereo not given) [Oxybutynin chloride] (16.9333 µM), 1.08.
For the compound `NS(=O)(=O)C#Cc1ccccc1` [Pifithrin->m] (33.3333 µM), the “PSMB2 reference mRNA level” value is 5.28.
As for `CNCCCC12CCC(c3ccccc31)c1ccccc12` [Maprotiline hydrochloride] (33.3333 µM), the figure is 1.89; as for `COc1cc2nc(N3CCCN(C)CC3)nc(NC3CCN(Cc4ccccc4)CC3)c2cc1OC` (3.33333 µM), 0.211.
Consider `COC(=O)C[C@](O)(CCCC(C)(C)O)C(=O)O[C@@H]1C(OC)=C[C@]23CCCN2CCc2cc4c(cc2[C@H]13)OCO4` [Homoharringtonine] (33.3333 µM), for which the “PSMB2 reference mRNA level” value worked out at 0.38.
As to `CC(/C=C/C(=O)NO)=C\[C@@H](C)C(=O)c1ccc(N(C)C)cc1` [Trichostatin A] (3.33333 µM), the “PSMB2 reference mRNA level” value is 1.36.
`CN1CCN(Cc2ccc(-c3cnc4[nH]cc(-c5ccc6[nH]ccc6c5)c4c3)cc2)CC1` (6.66667 µM): the “PSMB2 reference mRNA level” value was 0.507.
The result for `CNC(=O)[C@@H](Cc1ccccc1)N(C)C(=O)[C@@H](Cc1ccc2ccccc2c1)N(C)C(=O)/C=C/CC(C)(C)N` [Tabimorelin] (33.3333 µM) reads 1.83; that for `CCN(CC)CCCCNc1ncc2cc(-c3c(Cl)cccc3Cl)c(NC(=O)NC(C)(C)C)nc2n1` (33.3333 µM), 0.792; that for `O=C1Nc2ccccc2/C1=C1/Nc2ccccc2C1=O` [Indirubin] (63.5333 µM), 1.03.
Take `Nc1ccc(C(=O)Nc2cccc(-c3nc(N4CCOCC4)c4oc5ncccc5c4n3)c2)cn1` (6.66667 µM): the “PSMB2 reference mRNA level” value was found to be 3.27.
As for `C[C@H]1O[C@@H](O[C@H]2[C@@H](O)C[C@H](O[C@H]3[C@@H](O)C[C@H](O[C@H]4CC[C@@]5(C)[C@H](CC[C@@H]6[C@@H]5C[C@@H](O)[C@]5(C)[C@@H](C7=CC(=O)OC7)CC[C@]65O)C4)O[C@@H]3C)O[C@@H]2C)C[C@H](O)[C@@H]1O` [Digoxin] (33.3333 µM), the figure is 1.06; as for `CC(C)c1cc(-c2n[nH]c(=O)n2-c2ccc3c(ccn3C)c2)c(O)cc1O` [Ganetespib (STA-9090)] (33.3333 µM), 0.415.
As for `COc1ccccc1OCCNCC(O)COc1cccc2[nH]c3ccccc3c12` (stereo not given) [Carvedilol] (33.3333 µM), the “PSMB2 reference mRNA level” value was found to be 2.15.
Take `CC1(C)CC(=O)c2c(C(F)(F)F)nn(-c3ccc(C(N)=O)c(N[C@H]4CC[C@H](OC(=O)CN)CC4)c3)c2C1` (33.3333 µM): the “PSMB2 reference mRNA level” value was determined as 0.59.
The result for `CCCSc1ccc2[nH]c(NC(=O)OC)nc2c1` [Albendazole] (33.3333 µM) reads 1.65.
Turning to `CC[C@]1(O)C[C@@H]2CN(CCc3c([nH]c4ccccc34)[C@@](C(=O)OC)(c3cc4c(cc3OC)N(C)[C@H]3[C@@](O)(C(=O)OC)[C@H](OC(C)=O)[C@]5(CC)C=CCN6CC[C@]43[C@@H]65)C2)C1` [Vinblastine sulfate] (33.3333 µM), the “PSMB2 reference mRNA level” value was 0.0998.
On to `O=C1NC(=O)/C(=C/c2ccc(-c3ccc(F)cc3O)o2)S1` (33.3333 µM), for which the “PSMB2 reference mRNA level” value came to 3.41.
The result for `CN(C)C/C=C(/c1ccc(Br)cc1)c1cccnc1` [Zimelidine dihydrochloride] (11.1 µM) reads 0.28; that for `CN1CCC(CNc2ccc3ncc(-c4cccc(OC(F)(F)F)c4)n3n2)CC1` (6.66667 µM), 0.712.
Take `COc1ccc(NS(=O)(=O)c2sc3ccc(Cl)cc3c2C)cc1N1CCNCC1` (33.3333 µM): the “PSMB2 reference mRNA level” value was 0.507.

(Values after the supplement of paper PMC9135407.)
